Data from the supplement of paper PMC12045047.
Counter-ions that a name gives are not always drawn. Values without a mark were called inactive.

System: primary human airway basal cells (HBEC, luciferase-transduced)
Assay: proliferation (luciferase bioluminescence) Z score relative to plate mean; higher = more proliferation / more cells, active = 1.96 or more
Conditions: donor: 1; 0.5 µM; library: ENZO Libraries; 4 days
Protocol: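 Primary human bronchial epithelial (airway basal) cells from two donors, lentivirally transduced with pHIV-Luc-ZsGreen, were seeded at 2000 cells/well in 384-well plates in FAD medium with ENZO or Prestwick library compounds and cultured for 4 days. Luciferin was then added and bioluminescence was read as a measure of cell number. Relative light units were converted to Z scores against the plate, and the mean of triplicate wells is reported.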

Compared with `Cc1ccc(S(=O)(=O)N[C@@H](Cc2ccccc2)C(=O)CCl)cc1`, `CC(=O)Nc1ccc(C(=O)Nc2ccccc2N)cc1` is higher in proliferation: -0.621 for the first, 0.183 for the second.

First: CC[C@H](C)[C@H](N)C(=O)N1CCSC1 [P32/98 hemifumarate salt]
Second: C[C@H](CS)C(=O)N1CCC[C@H]1C(=O)O [Captopril]
The proliferation of the first is higher: -0.342 for the first, -0.424 for the second.

First: O=Nc1c(-c2c(O)[nH]c3ccccc23)[nH]c2ccccc12 [Indirubin-3'-monooxime]
Second: O=C1CCc2c(ccc3ccccc23)O1 [Splitomicin]
The proliferation of the first is higher: -0.0926 for the first, -0.477 for the second.

Compared with `Nc1c(O)cc(O)cc1C=Cc1ccc(O)cc1` [Aminoresveratrol sulfate], `O=c1cc(-c2ccc(O)cc2)oc2cc(O)cc(O)c12` [Apigenin] is higher in proliferation: 0.00314 for the first, 0.308 for the second.

Going from `O=C1c2ccccc2C(=O)c2c(NCCc3ccc(O)cc3)ccc(NCCc3ccc(O)cc3)c21` to `Cc1ccc(NC(=O)c2cccc(N(C)C)c2)cc1NC(=O)c1ccc(O)cc1`, the proliferation rises from 0.275 to 0.389.

Going from `O=C(O)c1cc(NCc2cc(O)ccc2O)ccc1O` [2-Hydroxy-5-(25-dihydroxybenzylamino)benzoic acid] to `N#C/C(=C\c1ccc(O)c(O)c1)C(=O)Nc1ccccc1`, the proliferation rises from -0.149 to 0.183.

First: C[C@H](NC(=O)[C@@H]1CCCN1C(=O)[C@@H]1CCCN1C(=O)[C@@H](O)[C@H](N)Cc1ccccc1)C(N)=O [Apstatin]
Second: CC(C)C[C@H](NC(=O)[C@H]1O[C@@H]1C(=O)O)C(=O)NCCCCN=C(N)N
The proliferation of the first is lower: -0.513 for the first, -0.0103 for the second.

Going from `CO[C@@H]1[C@H](OC(=O)/C=C/C=C/C=C/C=C/C(=O)O)CC[C@]2(CO2)[C@H]1[C@@]1(C)O[C@@H]1CC=C(C)C` [Fumagillin] to `N#CC(=Cc1ccc2[nH]ccc2c1)C(N)=C(C#N)C#N`, the proliferation rises from -1.58 to 0.0615.

Going from `NC(=O)c1cccnc1` [Nicotinamide] to `NC(=O)c1ccncc1` [Isonicotinamide], the proliferation rises from 0.0934 to 0.125.

With `Cc1cc2ncc(-c3ccccc3)nc2cc1C` the proliferation was 5.22 (active).
`COc1cc2ncc(-c3ccccc3)nc2cc1OC` was tested, and the proliferation was 2.2 (active).

Same assay, conditions: donor: 1; 5 µM; library: ENZO Libraries; 4 days

Compared with `Cc1ccc(S(=O)(=O)N[C@@H](Cc2ccccc2)C(=O)CCl)cc1`, `CC(=O)Nc1ccc(C(=O)Nc2ccccc2N)cc1` is higher in proliferation: -0.67 for the first, -0.038 for the second.

Going from `CC[C@H](C)[C@H](N)C(=O)N1CCSC1` [P32/98 hemifumarate salt] to `C[C@H](CS)C(=O)N1CCC[C@H]1C(=O)O` [Captopril], the proliferation rises from -0.616 to -0.0768.

Compared with `Nc1c(O)cc(O)cc1C=Cc1ccc(O)cc1` [Aminoresveratrol sulfate], `O=C(O)c1cc(NCc2cc(O)ccc2O)ccc1O` [2-Hydroxy-5-(25-dihydroxybenzylamino)benzoic acid] is lower in proliferation: 1.56 for the first, -0.503 for the second.

Going from `O=C1c2ccccc2C(=O)c2c(NCCc3ccc(O)cc3)ccc(NCCc3ccc(O)cc3)c21` to `Cc1ccc(NC(=O)c2cccc(N(C)C)c2)cc1NC(=O)c1ccc(O)cc1`, the proliferation rises from -0.000622 to 0.18.

Compared with `C[C@H](NC(=O)[C@@H]1CCCN1C(=O)[C@@H]1CCCN1C(=O)[C@@H](O)[C@H](N)Cc1ccccc1)C(N)=O` [Apstatin], `CC(C)C[C@H](NC(=O)[C@H]1O[C@@H]1C(=O)O)C(=O)NCCCCN=C(N)N` is higher in proliferation: -0.193 for the first, -0.0032 for the second.

Compared with `CO[C@@H]1[C@H](OC(=O)/C=C/C=C/C=C/C=C/C(=O)O)CC[C@]2(CO2)[C@H]1[C@@]1(C)O[C@@H]1CC=C(C)C` [Fumagillin], `N#C/C(=C\c1ccc(O)c(O)c1)C(=O)Nc1ccccc1` is higher in proliferation: -0.343 for the first, 0.06 for the second.

First: NC(=O)c1cccnc1 [Nicotinamide]
Second: NC(=O)c1ccncc1 [Isonicotinamide]
The proliferation of the first is higher: 0.119 for the first, -0.0123 for the second.

First: N#CC(=Cc1ccc2[nH]ccc2c1)C(N)=C(C#N)C#N
Second: O=C1CCc2c(ccc3ccccc23)O1 [Splitomicin]
The proliferation of the first is lower: -0.386 for the first, -0.269 for the second.

`O=Nc1c(-c2c(O)[nH]c3ccccc23)[nH]c2ccccc12` [Indirubin-3'-monooxime] was tested, and the proliferation was 2.48 (active).
`O=c1cc(-c2ccc(O)cc2)oc2cc(O)cc(O)c12` [Apigenin] was tested, and the proliferation was 3.23 (active).
With `Cc1cc2ncc(-c3ccccc3)nc2cc1C` the proliferation was 2.1 (active).
For `COc1cc2ncc(-c3ccccc3)nc2cc1OC`, the proliferation was 2.78 (active).
